# Laboratory results: the supplement of paper PMC10981050
# Where “and” joins values, the source holds several entries; their conditions need not be identical. Equal entries are not always repeated. Structures can show the parent of a compound that is named as a salt.
# Tests used:
# Assay in all cases: cell viability relative to vehicle control; higher = less cytotoxic
# Details in all cases: 10 µM
# [1] = system: K562
# Outline: (§1)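 CRISPR-edited mutant clones and isogenic wild-type clones from four leukaemia lines were screened against Selleck bioactive, kinase and epigenetic probe libraries, with identity-inconsistent compounds excluded. Each compound was acoustically dispensed at a single 10 µM dose into 384-well plates holding 2000 cells in 50 µL medium per well. After 48 h the supernatant was removed and CellTiter-Glo luminescence was read. Viability was expressed as percent of the on-plate vehicle control and analysed in Genedata Screener.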
# [2] = system: MARIMO
# Outline: as §1
# [3] = system: MOLM14
# Outline: as §1
# [4] = system: OCI-AML2
# Outline: as §1
Structure (SMILES),cell viability ([1]; SRSF2 genotype: SRSF2 P95H/wt),cell viability ([1]; SRSF2 genotype: SRSF2 wt/wt) [%],cell viability ([2]; SRSF2 genotype: SRSF2 P95H/wt) [%],cell viability ([2]; SRSF2 genotype: SRSF2 wt/wt) [%],cell viability ([3]; SRSF2 genotype: SRSF2 P95H/wt) [%],cell viability ([3]; SRSF2 genotype: SRSF2 wt/wt) [%],cell viability ([4]; SRSF2 genotype: P95H/wt) [%],cell viability ([4]; SRSF2 genotype: wt/wt) [%]
c1coc(CNc2ncnc3[nH]cnc23)c1 [Kinetin (6-Furfuryladenine)],94.1% and 107%,104,100,113,98.4,105,116,97.6
CC1(C)S[C@@H]2[C@H](NC(=O)Cc3ccccc3)C(=O)N2[C@H]1C(=O)O.CCN(CC)CCOC(=O)c1ccc(N)cc1 [Penicillin G Procaine],107% and 104%,101,104,118,99.7,109,97.8,99.4
Cc1csc(-c2nnc(Nc3ccc(Oc4ncccc4-c4ccnc(N)n4)cc3)c3ccccc23)c1,67.2% and 86.6%,81.4,91.6,77.7,53.3,30.5,38.5,33.4
CC(C)(C(=O)O)c1ccc(C(O)CCCN2CCC(C(O)(c3ccccc3)c3ccccc3)CC2)cc1 (stereo unspecified) [Fexofenadine HCl],99.1% and 98.7%,101,95.9,103,100,101,94.1,110
CCOC(=O)/C=C/c1ccc(O)c(OC)c1 [Ethyl ferulate],98% and 104%,104,92,107,98,101,112,108
COc1ccc(/C=C/c2cc(O)cc(O)c2)cc1O [Rhapontigenin],95.7% and 103%,105,101,97.9,119,109,94.2,86.2
Clc1ccc2c(N3CCN(CCCN4CCN(c5ccnc6cc(Cl)ccc56)CC4)CC3)ccnc2c1 [Piperaquine phosphate],99.4% and 95%,98.2,93.8,103,85.3,102,92.7,88
CN(Cc1cc(Br)cc(Br)c1N)C1CCCCC1 [Bromhexine HCl],96.8% and 96.7%,92.8,86.6,99.2,96.7,99.4,92.2,98.7
Oc1ccc2c(c1)OCO2 [Sesamol],96.7% and 82%,83.8,76.8,88.2,86.5,88,92,92.1
CC(C)[N+]1(C)[C@@H]2CC[C@H]1C[C@@H](OC(=O)C(CO)c1ccccc1)C2 (stereo partly specified) [Ipratropium bromide],113% and 109%,105,99.5,105,99.8,105,99.1,118
Cc1cn(CCN2CCN(c3ccccc3-c3cc(C#N)cc(C(=O)NCCCN4CCCC4)c3)CC2)c2ccccc12,0.16% and 0.18%,0.16,0.17,0.22,0.12,0.12,0.03,0.1
O=c1ncccn1[C@@H]1O[C@H](CO)[C@@H](O)[C@H]1O [Zebularine],90.9% and 85.1%,82.2,87.7,91.4,89.7,89.7,96.6,86.6
OCC1(O)COc2cc(O)ccc2-c2cc(O)c(O)cc2C1 (stereo unspecified) [Protosappanin B],93.9% and 95.9%,95.7,100,97.1,102,96.2,97.3,99.5
"CCCCCCOc1cc(C)c(O)c(C)c1C [HTHQ(1-O-Hexyl-2,3,5-trimethylhydroquinone)]",93.5% and 93.8%,106,89.1,96,91.1,102,98.7,107
O=CCc1ccccc1 [Phenylacetaldehyde],99.4% and 97.2%,92.8,97.5,95.2,107,97.2,99.5,93.5
COc1ccc(-c2cc(=O)c3c(O)c(OC)c(O)c(OC)c3o2)cc1 [Lysionotin],104% and 98%,98.9,97.9,114,64,76.8,74.8,83
C[C@@H](c1nc(-c2ccc(C#N)cc2)cs1)[C@](O)(Cn1cncn1)c1cc(F)ccc1F [Isavuconazole],45.7% and 47.6%,48.5,39.3,33,44.8,26,38.7,28
Nc1ncn([C@H]2C[C@H](O)[C@@H](CO)O2)c(=O)n1 [Decitabine],77.9% and 88.9%,80.9,69.5,73.8,47.4,39.7,54.4,58.2
O=C1Nc2ccc(I)cc2C1=Cc1cc(Br)c(O)c(Br)c1,96.6% and 89.4%,90.1,89.9,109,84.7,93.8,86.7,90.7
CC1=CC(=O)CC(C)(C)C1(O)/C=C/C(C)=C\C(=O)O (stereo unspecified) [Abscisic Acid (Dormin)],102% and 99.2%,98.1,101,110,104,101,105,102
NC(=O)c1cccc(-c2cccc(OC(=O)NC3CCCCC3)c2)c1,95.8% and 91.2%,96.1,95,92.4,99.5,99,88.6,96.4

Structure (SMILES),cell viability ([1]; SRSF2 genotype: SRSF2 P95H/wt),cell viability ([1]; SRSF2 genotype: SRSF2 wt/wt) [%],cell viability ([2]; SRSF2 genotype: SRSF2 P95H/wt) [%],cell viability ([2]; SRSF2 genotype: SRSF2 wt/wt) [%],cell viability ([3]; SRSF2 genotype: SRSF2 P95H/wt) [%],cell viability ([3]; SRSF2 genotype: SRSF2 wt/wt) [%],cell viability ([4]; SRSF2 genotype: P95H/wt) [%],cell viability ([4]; SRSF2 genotype: wt/wt) [%]
C[C@@H]1CN(CC(=O)Nc2ccc3c(c2)Cc2cccc(-c4cc(=O)cc(N5CCOCC5)o4)c2S3)C[C@H](C)O1,98.9% and 102%,99.1,82.9,86.9,56.9,55.8,51.3,64.2
COc1cc(O)c(C(=O)/C=C/c2ccccc2)c(OC)c1 [Flavokawain B],23.3% and 39%,58,34.5,39,22.6,11.3,22.8,25.2
CC[C@H]1OC(=O)C[C@@H](O)[C@H](C)[C@@H](O[C@@H]2O[C@H](C)[C@@H](O)[C@H](N(C)C)[C@H]2O)[C@@H](CCN2C[C@H](C)C[C@H](C)C2)C[C@@H](C)C(=O)/C=C/C(C)=C/[C@@H]1CO[C@@H]1O[C@H](C)[C@@H](O)[C@@H](OC)[C@H]1OC [Tilmicosin phosphate],102%,108,98,103,106,101,108,112
N#C[C@@H]1CCCN1C(=O)CNC12CC3CC(CC(O)(C3)C1)C2 [Vildagliptin (LAF-237)],87.8% and 87.2%,84.8,81.8,88.6,83.9,89,88.8,87.7
CCOC(=O)C=Cc1ccc(OC)cc1 [Ethyl 4-Methoxycinnamate],86% and 83.2%,80,81.3,88.4,83.9,84.5,84.6,83.5
C=CC(=O)N1CCC[C@@H](n2nc(-c3ccc(Oc4ccccc4)cc3)c(C(N)=O)c2N)C1 [Btk inhibitor 2],81.6% and 89.2%,84.8,79.8,90.2,25.4,25.4,48.2,52.1
CC(=O)c1cc2c(o1)C(=O)c1ccccc1C2=O [Napabucasin],0.4% and 0.37%,0.39,3.59,2.73,0.37,0.39,0.4,0.39
O=C(/C=C/c1ccc(O)cc1)OC[C@H]1O[C@@H](Oc2c(-c3ccc(O)cc3)oc3cc(O)cc(O)c3c2=O)[C@H](O)[C@@H](O)[C@@H]1O [Tiliroside],99.3% and 99.1%,95.3,98.9,109,100,105,104,111
Cc1onc(-c2c(F)cccc2Cl)c1C(=O)N[C@@H]1C(=O)N2[C@@H]1SC(C)(C)[C@@H]2C(=O)O [Flucloxacillin sodium],96.6% and 89.9%,94.3,100,108,95.6,96.5,99.6,107
O=C(O)/C=C/c1ccc(Cn2ccnc2)cc1 [Ozagrel HCl],97.6%,96.3,92.8,109,98.8,103,92.6,105
CCS(=O)(=O)c1cccc(-c2cc(C(=O)NC3CCN(C)CC3)c(C)c3[nH]c4ncc(C)cc4c23)c1,29% and 32.2%,21.9,11.9,7.33,2.91,2.2,4.55,11.1
CCCCCC(O)C=CC1C(O)CC(=O)C1CCCCCCC(=O)O (stereo unspecified) [Alprostadil(Caverject)],69.3% and 64.4%,84.2,82.4,73.2,50.1,22.4,80.3,62.1
CC=C(C)C(=O)O [S3803 Angelic acid.cdx],106% and 99.5%,103,106,108,104,100,103,108
Cc1oc2nc3c(c(NC(=O)CN4CCCC4=O)c2c1C)CCCC3 [Coluracetam],95.4% and 96.3%,105,93.7,104,103,103,94.9,99.4
O=c1c(O)c(-c2ccc(O)cc2O)oc2cc(O)cc(O)c12 [Morin hydrate (Aurantica)],94.3% and 106%,106,108,108,107,107,107,102
CC(=O)Nc1ccc(OC(=O)c2ccccc2OC(C)=O)cc1 [Benorylate],102%,98.9,104,100,104,101,107,108
Cc1cc(=O)n(-c2ccccc2)n1C [Antipyrine],97.8% and 87.7%,82.7,86.2,95.4,88.1,87.4,84.8,93.4
COc1ccc(-c2oc3cc(O)cc(O)c3c(=O)c2O)cc1 [kaempferide],108% and 104%,103,105,119,74.6,98.2,80.7,82.7
Cc1ccn[nH]1 [3-Methylpyrazole],112% and 104%,103,107,110,99.3,105,95.4,106
CCCC[S+]([O-])c1sc2nc(-c3cccs3)cc(-c3ccccc3)c2c1N (stereo unspecified),94.5% and 97%,92.9,95,109,103,99.4,98.7,98.8
O=C(Nc1cccc2cccnc12)c1ccc(N2C(=O)C3C4C=CC(C4)C3C2=O)cc1 (stereo not drawn) [IWR-1-endo],95.8% and 94%,101,100,103,111,118,97.9,98.8
